Experimental data published in PubChem BioAssay (Tox21).
Records with an inconclusive call do not appear. Activity calls are given as the source filed them. Unless noted, the call rests on the fitted dose curve; in most records, active means well fitted curve in the direction sought with a large enough effect in the repeat runs; inconclusive means weak or mixed curves; inactive means no such curve, though single readings can be large; an effect the other way counts as inactive or inconclusive.

Tests used:
[1] = qHTS assay to identify small molecule antagonists of the estrogen related receptor (ERR) signaling pathway from Tox21 library - cell viability counter screen (AID 1224834); further: nearly all actives have a fitted effect of over 30% in size; further: potency means the concentration at half of the fitted maximal effect
Summary of the method: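 In this quantitative HTS format, ERR cells receive compounds in DMSO and are incubated for 17.5 h at 37 C. Live-cell protease activity is then detected with CellTiter-Fluor.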

[2] = target: Luciferin 4-monooxygenase (Photinus pyralis) (UniProt P08659); test: qHTS assay to identify small molecule inhibitors of firefly luciferase (AID 1224835); further: nearly all actives have a fitted effect of over 25% in size; further: potency means the concentration at half of the fitted maximal effect
Summary of the method: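 Inhibition of purified Photinus luciferase is measured by luminescence. Substrate levels (D-luciferin, ATP) sit at their KM values. Each compound is tested in a concentration series.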

[3] = qHTS assay to identify small molecule agonists of the constitutive androstane receptor (CAR) signaling pathway - cell viability counter screen (AID 1224836); further: nearly all actives have a fitted effect of over 45% in size; further: potency means the concentration at half of the fitted maximal effect
Summary of the method: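 Cells were seeded and incubated 4 hrs. Compounds were added across 15 concentrations together with PK11195 at 0.75 uM final. Plates were incubated 23 hrs at 37 C. CellTiter-Fluor was added and fluorescence measured.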

[4] = qHTS assay to identify small molecule antagonists of the constitutive androstane receptor (CAR) signaling pathway - cell viability counter screen (AID 1224837); further: nearly all actives have a fitted effect of over 45% in size; further: potency means the concentration at half of the fitted maximal effect
Summary of the method: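 In quantitative HTS format, compounds at 15 concentrations were applied to HepG2 cells double-transfected with hCAR and CYP2B6-2.2kb under 50 nM CITCO stimulation; live-cell protease activity was read after 23 hr via CellTiter-Fluor.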

[5] = target: Nuclear receptor subfamily 1 group I member 3 (Homo sapiens) (UniProt Q14994); test: qHTS assay to identify small molecule antagonists of the constitutive androstane receptor (CAR) signaling pathway (AID 1224838); further: nearly all actives have a fitted effect of over 40% in size; further: potency means the concentration at half of the fitted maximal effect
Summary of the method: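 CITCO-stimulated (50 nM final) HepG2 cells stably transfected with hCAR and CYP2B6-2.2kb luciferase were exposed to compounds at 15 concentrations for 24 h at 37 C/5% CO2. A luciferase reagent was added and luminescence recorded after 30 min.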

[6] = target: Nuclear receptor subfamily 1 group I member 3 (Homo sapiens) (UniProt Q14994); test: qHTS assay to identify small molecule agonists of the constitutive androstane receptor (CAR) signaling pathway (AID 1224839); further: nearly all actives have a fitted effect of over 15% in size; further: potency means the concentration at half of the fitted maximal effect
Summary of the method: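 Cells were plated and incubated 4 hrs, then dosed with compounds at 15 concentrations. PK11195 was added to 0.75 uM final. After 24 hrs at 37 C, luciferase luminescence was measured.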

[7] = qHTS assay to identify small molecule antagonists of the estrogen related receptor signaling pathway with the pleiotropic PPARgamma coactivator (PGC) from Tox21 10K library - cell viability counter screen (AID 1224840; active means well fitted cell-killing curve with a large enough effect in the repeat runs, not every such curve was filed as active; further: nearly all actives have a fitted effect of over 40% in size)
Summary of the method: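 Viability counter screen, PGC/ERR cells: 17.5 h compound exposure at 37 C, CellTiter-Fluor fluorescence endpoint.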

[8] = qHTS assay to identify small molecule agonists of the estrogen related receptor signaling pathway with the pleiotropic PPARgamma coactivator (PGC) (AID 1224823)
Summary of the method: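 Luminescence readout (One-Glo, 30 min RT) from PGC/ERR cell line treated 18 h at 37 C with pin-tool-delivered DMSO compound solutions; cells plated 6 h before dosing. Quantitative HTS format.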

[9] = qHTS assay to identify small molecule antagonists of the estrogen related receptor signaling pathway with the pleiotropic PPARgamma coactivator (PGC) from Tox21 10K library (AID 1224841; call rule not given here; further: actives are mostly falling curves and most rising ones were filed inactive; nearly all actives have a fitted effect of over 50% in size; further: potency means the concentration at half of the fitted maximal effect)
Summary of the method: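 In the PGC/ERR line, DMSO solutions of test chemicals are pin-delivered to 2,000 cells/well six hours after dispensing. Following eighteen hours' incubation, One-Glo reagent is added and luminescence recorded.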

[10] = qHTS assay to identify small molecule agonists of the estrogen related receptor signaling pathway with the pleiotropic PPARgamma coactivator (PGC) from Tox21 10K library (AID 1224842); further: nearly all actives have a fitted effect of over 15% in size
Summary of the method: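 Luminescence from One-Glo (30 min, room temperature) measured after PGC/ERR cells had 18 h at 37 C with pinned compound (23 nL in DMSO). Cells had been seeded at 2,000 per well and pre-incubated 6 h.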

Measured: Potency

Luciferin 4-monooxygenase (Photinus pyralis), sequence (P08659 whole entry, looked up): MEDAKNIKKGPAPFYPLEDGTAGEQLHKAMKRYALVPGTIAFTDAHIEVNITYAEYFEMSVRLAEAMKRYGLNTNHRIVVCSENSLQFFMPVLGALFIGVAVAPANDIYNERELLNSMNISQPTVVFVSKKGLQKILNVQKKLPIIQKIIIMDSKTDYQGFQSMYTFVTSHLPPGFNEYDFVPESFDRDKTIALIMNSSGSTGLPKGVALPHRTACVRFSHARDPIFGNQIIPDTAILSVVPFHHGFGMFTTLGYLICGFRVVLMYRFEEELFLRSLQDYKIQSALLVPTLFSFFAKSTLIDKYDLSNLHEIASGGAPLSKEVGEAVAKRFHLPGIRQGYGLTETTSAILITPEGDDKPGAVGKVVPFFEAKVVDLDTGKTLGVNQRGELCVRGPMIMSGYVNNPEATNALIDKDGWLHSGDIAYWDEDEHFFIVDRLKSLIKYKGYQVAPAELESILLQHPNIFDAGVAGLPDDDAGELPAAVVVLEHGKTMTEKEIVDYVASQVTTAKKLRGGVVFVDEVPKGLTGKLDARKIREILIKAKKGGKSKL
Nuclear receptor subfamily 1 group I member 3 (Homo sapiens), sequence (Q14994 whole entry, looked up): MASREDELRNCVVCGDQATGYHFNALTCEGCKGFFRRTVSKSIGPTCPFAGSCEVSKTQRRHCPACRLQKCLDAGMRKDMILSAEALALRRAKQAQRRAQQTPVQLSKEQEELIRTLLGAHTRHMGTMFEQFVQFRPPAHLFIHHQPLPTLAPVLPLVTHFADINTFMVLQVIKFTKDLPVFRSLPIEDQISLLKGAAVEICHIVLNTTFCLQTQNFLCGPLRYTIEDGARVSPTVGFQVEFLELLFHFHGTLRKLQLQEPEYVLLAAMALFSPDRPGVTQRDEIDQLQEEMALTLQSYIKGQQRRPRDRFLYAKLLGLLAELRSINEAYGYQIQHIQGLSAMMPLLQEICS

CCCCC(CC)COP(=O)(O)O (stereo not drawn)
inactive: [1] | [2] | [3] | [4] | [5] | [6]

O=C(O)c1cccc(-c2noc(-c3ccccc3F)n2)c1
inactive: [1] | [3] | [4] | [5] | [7]
active: [2] 0.0087 µM | [6] 0.0075 µM

CN1C[C@H](C(=O)N[C@]2(C)O[C@@]3(O)[C@@H]4CCCN4C(=O)[C@H](Cc4ccccc4)N3C2=O)C[C@@H]2c3cccc4[nH]cc(c34)C[C@H]21
active: [1] 26.6 µM
inactive: [8] | [2] | [5] | [6] | [9]

Cc1ccc(C(C)(C)O)cc1
inactive: [1] | [2] | [3] | [4] | [5] | [6] | [7]

Cc1[nH]cnc1CN1CCc2c(c3ccccc3n2C)C1=O
inactive: [1] | [2] | [3] | [4] | [5] | [6]

CCCC(C(=O)OCCN(CC)CC)(c1ccccc1)c1ccccc1
inactive: [8] | [2] | [3] | [5] | [10]
active: [1] 29.8 µM | [6] 11.9 µM

CCOC(=O)C1=C(C)NC(C)=C(C(=O)OC)C1c1cccc(Cl)c1Cl (stereo not drawn)
inactive: [8] | [1] | [2] | [3] | [4] | [5] | [9] | [10]

C=CCc1ccccc1OCC(O)CNC(C)C (stereo not drawn)
inactive: [1] | [2] | [3] | [4] | [5] | [6] | [7]

OCCN1CCN(CCCN2c3ccccc3Sc3ccc(Cl)cc32)CC1
inactive: [8] | [2] | [6] | [9]
active: [3] 29.8 µM | [4] 29.8 µM

O=C1CCCCCCCCCCOCCCCO1
inactive: [1] | [2] | [3] | [4] | [5] | [6] | [7]

CCC=CC#N
inactive: [1] | [2] | [3] | [4] | [5] | [6] | [7]

Cc1cc(C)cc(N)c1
inactive: [1] | [2] | [3] | [4] | [5] | [6] | [7]

O=C(O)CCc1nc(-c2ccccc2)c(-c2ccccc2)o1
inactive: [8] | [1] | [2] | [3] | [4] | [5] | [6] | [7] | [9]

CC=C(Cl)Cl
inactive: [1] | [2] | [3] | [4] | [5] | [6]

CCCCCCCCOc1ccc(C(=O)O)cc1
active: [2] 31.4 µM
inactive: [1] | [3] | [4] | [5]

C1C[C@@H]2[C@H]3CC[C@H](C3)[C@@H]2C1
inactive: [1] | [2] | [3] | [4] | [5]

CC1CC(C)C(=O)C1=O (stereo not drawn)
inactive: [1] | [2] | [3] | [4] | [5] | [6] | [7]

Brc1cc(Br)c(Oc2cc(Br)c(Br)cc2Br)cc1Br
inactive: [1] | [2] | [3] | [4] | [5] | [6] | [7]

Nc1ccc(N=Nc2ccccc2)c(N)c1
active: [1] 26.7 µM | [2] 2.47 µM | [3] 30 µM | [4] 53.3 µM

CCCCCCCCN
inactive: [1] | [2] | [3] | [4] | [5] | [6] | [7]

CN(C)CCC=C1c2ccccc2C=Cc2ccccc21
inactive: [8] | [2] | [3] | [5] | [7] | [9] | [10]

COC(=O)CS
inactive: [1] | [2] | [3] | [4]

CCCCN(CCCC)C(C(N)=O)c1ccc(OC)cc1 (stereo not drawn)
inactive: [1] | [2] | [3] | [4] | [5]

COC(=O)CCS
inactive: [1] | [2] | [3] | [4] | [5] | [6] | [7]

CC1(C)O[C@@H]2C[C@H]3[C@@H]4C[C@H](F)C5=CC(=O)C=C[C@]5(C)[C@H]4[C@@H](O)C[C@]3(C)[C@]2(C(=O)CO)O1
inactive: [1] | [2] | [3] | [4] | [5] | [6] | [7]

CCc1ccccc1
inactive: [1] | [2] | [3] | [4] | [5] | [6] | [7]

CC(C)(c1ccccc1)c1ccccc1
active: [6] 45.1 µM
inactive: [1] | [2] | [3] | [4] | [5] | [7]

C1COC1
inactive: [1] | [2] | [3] | [4] | [5] | [6] | [7]

O=C(CCc1ccc(O)cc1)c1c(O)cc(O)cc1O
active: [2] 72.6 µM
inactive: [8] | [3] | [4] | [9]

OCCOCC#CCOCCO
inactive: [1] | [2] | [3] | [4] | [5]

c1csc(SSc2cccs2)c1
inactive: [6]
active: [1] 54.5 µM | [2] 22.4 µM | [3] 54.5 µM | [4] 48.6 µM | [5] 43.3 µM

CC(=O)c1cc2ccccc2s1
inactive: [1] | [2] | [3] | [4] | [5] | [6] | [7]

C[C@H]1c2cccc(O)c2C(O)=C2C(=O)[C@]3(O)C(O)=C(C(N)=O)C(=O)[C@@H](N(C)C)[C@@H]3[C@@H](O)[C@@H]21
inactive: [8] | [1] | [2] | [4] | [5] | [6] | [7]

Cc1cc(C)c(N)cc1C
inactive: [1] | [2] | [3] | [4] | [5] | [6] | [7]

CCC1NC(=O)c2cc(S(N)(=O)=O)c(Cl)cc2N1 (stereo not drawn)
inactive: [1] | [2] | [3] | [4] | [5]

CN1C(=O)c2ccccc2C1=O
inactive: [8] | [1] | [2] | [4] | [5] | [7] | [9] | [10]

O=c1[nH]ncc2ccccc12
inactive: [1] | [2] | [3] | [4] | [5] | [6] | [7]

CN(C)CCN1C(=O)c2ccccc2N(C)c2ccccc21
inactive: [1] | [2] | [3] | [4] | [5]
active: [6] 26.6 µM

C=CC(=O)[O-].C=CC(=O)[O-].[Zn+2]
inactive: [1] | [3] | [4] | [5] | [6]
active: [2] 2.19 µM

CCOC(=O)c1ccc(OCCN2C[C@H](O)[C@@H](O)[C@H](O)[C@H]2CO)cc1
inactive: [1] | [2] | [3] | [4] | [5] | [6]

CCCCCCCC/C=C\CCCCCCCCCCCC(=O)O
inactive: [1] | [2] | [3] | [4] | [5] | [6] | [7]

CC(C)=CC(=O)C=C(C)C
inactive: [1] | [2] | [3] | [4] | [5] | [6] | [7] | [9] | [10]

Clc1cc(Cl)nc(Cl)n1
inactive: [1] | [2] | [3] | [4] | [5] | [6] | [7]

c1ccc(C[n+]2cccc3ccccc32)cc1
active: [9] 24.3 µM
inactive: [1] | [2] | [3] | [4] | [5] | [6] | [7] | [10]

COc1ccccc1Oc1c(NS(=O)(=O)c2ccc(C(C)(C)C)cc2)nc(-c2ncccn2)nc1OCCO
inactive: [1] | [2] | [3] | [4] | [5] | [6] | [7] | [9] | [10]

COc1ccc(OC(=O)N(CC(=O)O)Cc2ccc(OCCc3nc(-c4ccccc4)oc3C)cc2)cc1
inactive: [1] | [2] | [3] | [4] | [5] | [6] | [9]

OC1(c2ccccc2)CCNCC1
inactive: [1] | [2] | [3] | [4] | [5] | [6] | [7] | [9]

C[C@H]1C[C@H](O)c2ccsc2S1(=O)=O
inactive: [1] | [2] | [3] | [4] | [5] | [6] | [9]

CC1(C)[C@@H](OC(=O)CCC(=O)O)CC[C@]2(C)[C@H]3C(=O)C=C4[C@@H]5C[C@@](C)(C(=O)O)CC[C@]5(C)CC[C@@]4(C)[C@]3(C)CC[C@@H]12
inactive: [1] | [2] | [3] | [4] | [5] | [6] | [7] | [9] | [10]

CC(C)=CCC/C(C)=C/CC/C(C)=C/CCC(=O)OC/C=C(\C)CCC=C(C)C
inactive: [1] | [2] | [3] | [4] | [5] | [6] | [7] | [9]

CC(=O)Nc1ccc(C)cc1C
inactive: [1] | [2] | [3] | [4] | [5] | [6] | [9]

COC(=O)c1nc(Cl)c(Cl)nc1N
inactive: [2] | [3] | [6] | [10]
active: [1] 11.9 µM | [4] 29.8 µM | [5] 2.98 µM

CCCCC(CC)CN (stereo not drawn)
inactive: [1] | [2] | [3] | [4] | [5] | [6] | [7] | [9] | [10]

O=C(Nc1cccc2c(=O)cc(-c3nn[nH]n3)oc12)c1ccc(OCCCCc2ccccc2)cc1
inactive: [1] | [3] | [4] | [5] | [6] | [7]
active: [2] 27.5 µM

CC(CO)CO
inactive: [1] | [2] | [3] | [4] | [5] | [6] | [7] | [9] | [10]

CCCCCCCCC(CCCCCC)C(=O)O (stereo not drawn)
inactive: [1] | [2] | [3] | [4] | [5] | [6] | [7] | [9] | [10]

CCCCCCNC(=O)n1cc(F)c(=O)[nH]c1=O
inactive: [1] | [2] | [3] | [4] | [6] | [7] | [9] | [10]
active: [5] 2.11 µM

CC(CCC(=O)O)C(=O)O (stereo not drawn)
inactive: [1] | [2] | [3] | [4] | [5] | [6] | [7] | [9] | [10]
